39 compounds from PubChem BioAssay (NCATS) can be followed below.

Records with an inconclusive call do not appear. The source made the active and inactive calls. The call rests on the fitted dose curve; in most records, active means well fitted inhibition curve with a large enough effect; inconclusive means small, poorly fitted or top-dose-only effect; inactive means flat fitted curve, though single readings scatter.

For this test, the system named is CRL-7250. Kind of test: qHTS assay to identify novel small-molecules to repurpose for Merkel cell carcinoma treatment (AID 1296009). Further: nearly all actives have a fitted effect of over 60% in size. The conditions noted are these: MCC and control cell lines, CellTiter-Glo viability, 72 h; at 44.8 µM (top of the series) unless noted. Summed up:
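CellTiter-Glo luminescence after 72 hr compound exposure at 37 degree celsius gave cell viability. Libraries NPC and MIPE were run as 8- and 11-point dose responses; RLUs normalized to DMSO (negative) and no-cell (cytotoxicity) controls.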
(Quantitative high-throughput screening tests each substance at several concentrations.)
Consider `NC(=O)NS(=O)(=O)c1ccc(Cl)cc1`, for which the compound was classed as inactive.

In the case of `CC(N=C(NC#N)Nc1ccncc1)C(C)(C)C` (centres undefined), the compound was classed as inactive. Under `Cc1cnc(NS(=O)(=O)c2ccc(N)cc2)nc1` stands “inactive”. Then `NS(=O)(=O)c1cc(Cl)c(Cl)c(S(N)(=O)=O)c1`, with “inactive”; and `CN(C)C(=O)Oc1ccc[n+](C)c1`, with “inactive”. Then `COc1ccc(C2CNC(=O)C2)cc1OC1CCCC1` (centres undefined), with “inactive”; and `O=C(O)Cc1ccc(OCCNC[C@H](O)c2ccccc2)cc1`, with “inactive”; and `Cc1cnc(NC(=O)C2=C(O)c3ccccc3S(=O)(=O)N2C)s1`, with “inactive”.

With `O=C1NCC2(CCN(CCc3ccccc3)CC2)O1`, the result was inactive. As to `NCCCC[C@H](N[C@@H](CCc1ccccc1)C(=O)O)C(=O)N1CCC[C@H]1C(=O)O`, the result was inactive. Then `Cc1c(C)c2c(c(C)c1O)CCC(C)(COc1ccc(CC3SC(=O)NC3=O)cc1)O2` (centres undefined), with “inactive”; and `Cn1nnc2c(C(N)=O)ncn2c1=O`, with “inactive”; and `Cc1cc(CCCOc2c(C)cc(-c3noc(C(F)(F)F)n3)cc2C)on1`, with “inactive”. Then `CC1(C)O[C@H]2CC(=O)OC[C@]23[C@H]2CC[C@@]4(C)[C@H](c5ccoc5)OC(=O)[C@H]5O[C@]54[C@]2(C)C(=O)C[C@@H]13`, with “inactive [at 17.4 µM]”; and `CC(C)Cn1cnc2c(N)nc3ccccc3c21`, with “inactive [at 17.4 µM]”; and `CC1COc2c(N3CCN(C)CC3)c(F)cc3c(=O)c(C(=O)O)cn1c23` (centres undefined), with “inactive”. Under `CCN(CC)C(C)CN1c2ccccc2Sc2ccccc21` (centres undefined) stands “inactive”; under `CCCCCCn1c(=O)c2c(ncn2C)n(C)c1=O`, “inactive”. As for `CC(C)(Oc1ccc(C2CC2(Cl)Cl)cc1)C(=O)O` (centres undefined), the outcome was “inactive [at 92 µM]”. Then `CCCNC(C)C(=O)Nc1c(C)csc1C(=O)OC` (centres undefined), with “inactive”. Then `O=C(O)c1cc(=O)[nH]c(=O)[nH]1`, with “inactive”. As for `CCOC(=O)C(O)c1ccccc1` (centres undefined), the compound was classed as inactive.

On to `O=C(NC(Cc1cc(=O)[nH]c2ccccc12)C(=O)O)c1ccc(Cl)cc1` (centres undefined), for which the call was inactive.

For `C/C(=N\O)[C@@H](C)NCC(C)(C)CN[C@H](C)/C(C)=N/O`, the call was inactive. Under `O=C1CN(/N=C/c2ccc([N+](=O)[O-])o2)C(=O)N1` stands “inactive”; under `O=C(O)CCCC[C@@H]1SC[C@@H]2NC(=O)N[C@@H]21`, “inactive”.

With `CN=C(NC#N)NCCSCc1nc[nH]c1C`, the compound was classed as inactive. Then `Cc1ccc(C(C)C)c(O)c1`, with “inactive”. As for `CCNC(=O)/C=C/c1cccc(Br)c1`, the call was inactive. Under `CCC[C@@H]1C[C@@H](C(=O)N[C@@H]([C@H]2O[C@H](SC)[C@H](O)[C@@H](O)[C@H]2O)[C@@H](C)O)N(C)C1` stands “inactive”; under `Cc1cccc(C)c1NC(=O)CN1CCCCCC1`, “inactive”. Regarding `CCCCN(CCCC)CCCOC(=O)c1ccc(N)cc1`, the result was inactive.

`CC(=O)N(CC(O)CO)c1c(I)c(C(=O)NCC(O)CO)c(I)c(C(=O)NCC(O)CO)c1I` (centres undefined): the result was inactive. In the case of `c1ccc2sc(SN3CCOCC3)nc2c1`, the call was inactive. Under `CCOC(=O)C1=C(C)NC(C)=C(C(=O)OC)C1c1cccc([N+](=O)[O-])c1` (centres undefined) stands “inactive”; under `Cc1nc(-c2ccc(Cl)cc2)oc1COC(C)(C)C(=O)O`, “inactive”; under `CCn1cc(C(=O)O)c(=O)c2cc(F)c(N3CCNC(C)C3)c(F)c21` (centres undefined), “inactive”. Under `COC(=O)[C@@H]1[C@H]2C[C@H]3c4[nH]c5ccccc5c4CCN3C[C@@H]2CC[C@@H]1O` stands “inactive”. As for `COc1cc2nc(Cl)nc(N)c2cc1OC`, the compound was called inactive.
